The assay relates to Aedes aegypti larvae. In words: larval motility relative to same well at 0 h (fraction); higher = more motile (less active compound), active = 0.4 or less. The settings on record: 10 µM. In a few lines: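 Larvae (Aedes aegypti, hatched in pond salt solution with yeast at 25 °C and taken 18–24 h later) were plated at about 10 per 100 µL well. Compounds at 10 µM in 1% v/v DMSO were imaged with INVAPP at 0, 2 and 24 h, alongside solvent and larvicide controls on each plate. Reported relative motility is each well's score over its own starting score, as a median of three independent larval batches.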

This passage reports larval motility results from the supplement of paper PMC8540655.

Values without a mark were called inactive.

On to `CONC(=N)c1ccc(-c2ccc(-c3ccc(C(=N)NOC)cc3)o2)cc1`, for which the larval motility reads like this: (2 h) 0.699; (24 h) 2.2.

Turning to `O=C(O)/C=C/C=C/c1cccc(Oc2cc(Cl)cc(Cl)c2)c1`, the larval motility (2 h) was 1.55 and the larval motility (24 h) was 0.995.

As to `Nc1nc(O)c2ncn(COCCO)c2n1`, the larval motility (2 h) is 0.732 and the larval motility (24 h) was 0.823.

Turning to `COc1ccc(OCc2ccc(COc3c(Cl)cccc3Cl)cc2)c(Cl)c1`, the larval motility (2 h) is 1.19 and the larval motility (24 h) was 1.03.

As for `O=C(O)C[C@H]1CC[C@H](c2ccc(-c3ccc(Nc4ccc(C(F)(F)F)nc4)cn3)cc2)CC1`, the larval motility is, setting by setting: (2 h) 0.644; (24 h) 0.489.

Regarding `CC[C@@]1(O)C(=O)OCc2c1cc1n(c2=O)Cc2cc3c([N+](=O)[O-])cccc3nc2-1`, the larval motility is 0.324 (active) (2 h) and 0.433 (24 h).

With `Nc1nnnn1CCOc1c2[nH]c3ccc(Cl)cc3c2cc2c1[nH]c1ccc(Cl)cc12`, the larval motility (2 h) was 0.958 and the larval motility (24 h) was 1.16.

Regarding `O=C(NCc1ccc2c3c(cccc13)C(=O)N2)c1cccs1`, the larval motility reads like this: (2 h) 0.944; (24 h) 0.861.

In the case of `CC(C)(C)c1ccc(OCCn2nc(C(=O)O)c3ccccc3c2=O)cc1`, the larval motility is 2.82 (2 h) and 3.46 (24 h).

As for `O=C(CSc1nnc(Br)n1-c1ccc(C2CC2)c2ccccc12)Nc1ccc(C(=O)O)cc1Cl`, the larval motility was 0.815 (2 h) and 0.894 (24 h).

Take `O=C(Nc1[nH]c(=O)ncc1F)c1ccccc1`: the larval motility reads like this: (2 h) 0.527; (24 h) 0.773.
